Experimental data reported in the supplement of paper PMC6555819.

How the values were obtained:
Assay in all cases: PBM binding z-score (relative to random genomic background probes); higher = stronger binding; sequences stand for … in GC…GCGATTGACAGCGTAGAATGAAGG
[1] = system: FXR:RXRa (NR concentration 270 nM, RXRa partner concentration 90 nM)
Outline: (§1)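 Ligand-free nuclear receptor dimers were bound for 1 h to custom Agilent 4×180K protein-binding microarrays. Detection used antibodies against each partner (one per run). Binding z-scores rest on regression-normalized fluorescence, with random background probes as the reference.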

[2] = system: LXRa:RXRa (NR concentration 270 nM, RXRa partner concentration 90 nM)
Outline: as §1

[3] = system: LXRa homodimer (NR concentration 270 nM)
Outline: as §1

[4] = system: LXRb:RXRa (NR concentration 270 nM, RXRa partner concentration 90 nM)
Outline: as §1

[5] = system: LXRb homodimer (NR concentration 270 nM)
Outline: as §1

[6] = system: PPARa:RXRa (NR concentration 270 nM, RXRa partner concentration 90 nM)
Outline: as §1

[7] = system: PPARg:RXRa (NR concentration 180 nM, RXRa partner concentration 90 nM)
Outline: as §1

[8] = system: PPARg:RXRa 270nM:90nM, anti-RXR (NR concentration 270 nM, RXRa partner concentration 90 nM)
Outline: as §1

[9] = system: PPARg:RXRa 30nM:10nM, anti-RXR (NR concentration 30 nM, RXRa partner concentration 10 nM)
Outline: as §1

[10] = system: PPARg:RXRa 90nM:30nM, anti-RXR (NR concentration 90 nM, RXRa partner concentration 30 nM)
Outline: as §1

[11] = system: PPARg:RXRa DBDmut IVT, anti-RXR (DBD mutation: RXRa K156A/R161A, NR concentration 270 nM, RXRa partner concentration 90 nM)
Outline: as §1

[12] = system: PPARg:RXRa IVT, anti-PPARg (NR concentration 270 nM, RXRa partner concentration 90 nM)
Outline: as §1

[13] = system: PPARg DBDmut:RXRa IVT, anti-PPARg (DBD mutation: PPARg1 K132A/R137A, NR concentration 270 nM, RXRa partner concentration 90 nM)
Outline: as §1

[14] = system: PPARg DBDmut IVT, anti-PPARg (DBD mutation: PPARg1 K132A/R137A, NR concentration 270 nM)
Outline: as §1

[15] = system: PPARg homodimer (NR concentration 180 nM)
Outline: as §1

[16] = system: PXR:RXRa (NR concentration 270 nM, RXRa partner concentration 90 nM)
Outline: as §1

[17] = system: PXR homodimer (NR concentration 270 nM)
Outline: as §1

[18] = system: RARa:RXR (NR concentration 270 nM, RXRa partner concentration 90 nM)
Outline: as §1

[19] = system: RARa homodimer (NR concentration 270 nM)
Outline: as §1

[20] = system: RARb:RXRa (NR concentration 270 nM, RXRa partner concentration 90 nM)
Outline: as §1

Sequence	PBM binding z-score [1]	PBM binding z-score [2]	PBM binding z-score [3]	PBM binding z-score [4]	PBM binding z-score [5]	PBM binding z-score [6]	PBM binding z-score [7]	PBM binding z-score [8]	PBM binding z-score [9]	PBM binding z-score [10]	PBM binding z-score [11]	PBM binding z-score [12]	PBM binding z-score [13]	PBM binding z-score [14]	PBM binding z-score [15]	PBM binding z-score [16]	PBM binding z-score [17]	PBM binding z-score [18]	PBM binding z-score [19]	PBM binding z-score [20]
TCTCGGAGGACACGAAACGTCAGAGCTCGACATC	0.138	-0.218	-0.617	-0.347	-0.872	-0.13	0.395	0.915	2.04	1.4	1.4	0.0714	-0.35	-0.247	-0.276	-0.408	-0.586	-0.175	-0.713	1.25
AACGAAAGGTCGACGAGGTGAGTATACACCGTTT	4.99	3.68	0.231	2.9	0.0317	4.82	3.19	3.42	1.02	2.48	0.793	1.94	0.978	0.568	1.32	2.95	0.578	3.56	0.305	3.91
CCTACTGGGCCATCAGGTGATTGATATCAACGTT	-0.454	-0.704	-0.341	-0.438	-0.864	0.426	1.29	1.63	0.102	1.27	3.79	4.34	0.38	-0.0432	-0.3	-0.668	-0.342	-0.448	-0.0417	0.0448
ATATGTGGGTTATCGGGTCATTCAGTTTGCGCAT	3.03	2.75	1.74	3.53	1.8	4.86	6.89	5.78	3.08	5.43	7.02	7.14	3.15	3.66	3.07	3.93	7.1	3.81	2.31	2.42
AGTAGCAGGCCAAGGGTCACTCAAGATTAGTCCG	2.36	2.53	0.22	2.8	-0.43	4.63	7.54	7.15	6.3	7.51	0.462	3.88	-0.464	-0.976	1.7	3.19	-0.0466	4.3	0.186	3.65
TCTAGTTGGTGACGGAGGTCACACACGACGGGTA	2.59	3.03	1.85	2.9	0.435	3.65	2.52	3.45	3.36	3.36	1.77	3.08	0.76	0.756	2.31	3.78	0.917	3.78	0.681	3.36
GCTTACGGGTCAAAGGTTACAGCATGAATAGAAT	8.04	5.9	0.488	6.05	0.89	7.24	12	9.99	10	11.5	5.26	6.43	2.32	2.26	5.3	6.45	0.418	8.5	1.16	4.7
CCTCGGAGGACAACAGGATGTCAGAGCTGCCAGA	-0.208	-0.272	-0.316	-0.845	-1.16	-0.631	0.183	-1.12	-0.754	-1.23	0.0272	-0.669	-0.339	-1.74	-0.00372	-0.729	-0.378	-0.712	-0.0154	1.13
GATAGTTGGTCAGTAAAAGGTCACACACCGGTCG	3.47	4.21	4.89	4.06	0.786	4.57	3.46	4.68	2.35	3.8	1	3.26	0.61	0.944	4.23	4.92	1.52	5.65	3.2	4.42
TAGCCTAGGTCATTCAGGCGCCAGTATAGAAAGC	5.09	3.26	0.555	2.5	0.661	3.35	2.01	2.37	0.32	1.41	1.59	2.61	0.787	-0.107	1.85	1.68	-0.342	2.44	-0.00217	3.56
CCTACTGGGCCAATAAGGTCATTGATGCCGATAA	2.84	2.93	1.06	3.03	-0.277	4.04	2.89	3.1	0.789	2.38	3.88	4.4	-0.359	-0.0114	1.04	3.77	3.17	3.56	0.431	3.17
ATCGAATGGTCGTGAGGTGAGTATACAGAAAGGC	0.132	-0.131	-0.134	-0.373	-0.124	-0.301	0.654	-0.486	-0.0496	-0.425	-0.654	0.348	0.375	-0.00822	0.181	-0.104	0.00681	0.113	0.259	0.464
CCTACTGGGGCACGAAAGGTCATTGATTCAGTGA	4.09	5.15	4.81	4.57	0.0561	4.99	6.01	5.54	2.79	4.75	5.75	6.88	0.869	0.0108	3.09	5.68	1.16	5.47	0.333	4.41
CAAACTAGGTCAAAGGTCAAACTCGAGCCAACCA	8.63	7.62	6.78	7.4	3.51	7.76	14.1	11.6	13.3	13.7	8.72	9.06	5.54	4.24	5.23	7.03	2.84	8.96	3.29	5.81
TCTGCTTGGTCAACGATGGTCAGCTAATCTGCTA	-0.224	-0.219	-0.946	-0.549	-0.202	0.184	-0.488	0.665	1.65	0.96	0.689	0.425	0.225	-0.53	-0.633	-0.0602	-0.841	0.401	-1.62	1.17
